Reference: ChEMBL document CHEMBL3988442, “University of Dundee, Small-Polar-MMV Screening Library” (2021)

Columns and labels:
[1] = molecular target: T1, Aspartate--tRNA(Asp/Asn) ligase (Mycobacterium tuberculosis (strain ATCC 25618 / H37Rv)) (UniProt P9WFW3); test: Assay for Asp RNA synthetase-1 from Mycobacterium tuberculosis; assay type: functional; parameters: scale not given: direction of the effect not stated beside the values; details: 30 µM; also: in the data most compounds retested in dose-response had high values
T1 sequence (whole entry): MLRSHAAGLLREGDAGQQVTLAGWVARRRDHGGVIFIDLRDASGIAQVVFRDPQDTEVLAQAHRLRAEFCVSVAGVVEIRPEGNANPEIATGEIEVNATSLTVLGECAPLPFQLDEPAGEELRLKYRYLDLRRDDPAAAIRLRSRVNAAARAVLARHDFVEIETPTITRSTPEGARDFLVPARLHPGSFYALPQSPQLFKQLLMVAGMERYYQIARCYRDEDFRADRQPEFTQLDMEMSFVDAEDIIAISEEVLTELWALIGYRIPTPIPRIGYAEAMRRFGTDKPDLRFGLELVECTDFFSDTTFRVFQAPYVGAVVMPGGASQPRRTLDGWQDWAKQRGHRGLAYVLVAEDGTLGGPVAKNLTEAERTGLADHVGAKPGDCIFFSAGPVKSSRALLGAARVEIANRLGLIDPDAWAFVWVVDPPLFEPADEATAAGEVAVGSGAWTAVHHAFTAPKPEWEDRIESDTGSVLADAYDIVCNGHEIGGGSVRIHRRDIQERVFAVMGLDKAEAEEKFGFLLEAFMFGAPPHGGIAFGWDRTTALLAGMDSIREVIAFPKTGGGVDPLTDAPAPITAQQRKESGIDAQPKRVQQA

[2] = molecular target: Shiga toxin 2 (Escherichia coli O157:H7) (UniProt P09385+P09386); test: E. coli 0.157:H7 Shiga Toxin SOP - stx2 screening assay; assay type: functional; parameters: scale not given: direction of the effect not stated beside the values; details: 30 µM

Compound: CCC(=O)Nc1ccc(C(C)NC(=O)COCCOC)cc1 (stereo not drawn)
- Percent Effect [1]: 0.539%
- Percent Effect [2]: -16.3%

Compound: CCCNC(=O)NCc1cccnc1OC
- Percent Effect [1]: -6.48%
- Percent Effect [2]: -26.6%

Compound: NC(=O)COc1ccc(CNCc2ccc(F)c(F)c2)cc1
- Percent Effect [1]: -1.73%
- Percent Effect [2]: -31.1%

Compound: COc1cc(CNCc2c(C(C)C)nn(C)c2N(C)C)ccn1
- Percent Effect [1]: 0.522%
- Percent Effect [2]: 22.2%

Compound: CN(Cc1ncc[nH]1)CC(c1cccs1)N1CCOCC1 (stereo not drawn)
- Percent Effect [1]: -3.41%
- Percent Effect [2]: 4.34%

Compound: CN1CCC(Oc2ccc(NC(=O)c3ccccc3Br)cc2)CC1
- Percent Effect [1]: -0.921%
- Percent Effect [2]: -69.6%

Compound: Cc1ccc(CC(=O)N2CCc3nnc(N(C)C)cc3C2)cn1
- Percent Effect [1]: 0.322%
- Percent Effect [2]: -40.7%

Compound: Cc1ccc2c(n1)N(Cc1cccnc1)CCN(C(=O)C1CCC1)C2
- Percent Effect [1]: 14.8%
- Percent Effect [2]: -15.2%

Compound: CO[C@@H]1CCN(C(=O)c2ccccn2)[C@H]1Cc1ccccc1
- Percent Effect [1]: 3.21%
- Percent Effect [2]: 4.36%

Compound: O=C(c1ccc(OCC2CC2)nc1)N1CCCC(n2cncn2)C1 (stereo not drawn)
- Percent Effect [1]: 1.48%
- Percent Effect [2]: -39.7%

Compound: Cc1nn(C)cc1CN(C)Cc1cc2c(cc1OC(F)F)OCO2
- Percent Effect [1]: 3.57%
- Percent Effect [2]: -11.3%

Compound: CCc1nccn1-c1cncc(C2CCCN2Cc2ccc(F)cc2)n1 (stereo not drawn)
- Percent Effect [1]: 1.57%
- Percent Effect [2]: -28.9%

Compound: Cc1ccc(C(=O)N2CC[C@@H]3[C@H]2CCC(=O)N3c2ccccc2)o1
- Percent Effect [1]: -6.1%
- Percent Effect [2]: -13%

Compound: O=C(c1ccc(Cl)cc1)N1CCCn2nnc(Cn3cccn3)c2C1
- Percent Effect [1]: -1.14%
- Percent Effect [2]: -4.47%

Compound: c1ccc(CCN2CCN(c3ccc4nncn4n3)CC2)nc1
- Percent Effect [1]: 1.58%
- Percent Effect [2]: -28.9%

Compound: CCO[C@@H]1CCN(C(=O)c2ccc[nH]2)[C@@H]1Cc1cnn(C)c1
- Percent Effect [1]: -1.78%
- Percent Effect [2]: 5.04%

Compound: CC(C)(C)NC(=O)C1CSCN1S(=O)(=O)c1cccc(F)c1 (stereo not drawn)
- Percent Effect [1]: 10.2%
- Percent Effect [2]: -19.4%

Compound: Cc1noc(NC(=O)c2ccc(OC(F)(F)F)cc2)n1
- Percent Effect [1]: 3.01%
- Percent Effect [2]: 62.3%

Compound: O=C(CN1CCCC(Cn2cncn2)C1)NCc1ccco1 (stereo not drawn)
- Percent Effect [1]: -4.69%
- Percent Effect [2]: 14.2%

Compound: COc1ccc(NC(=O)CNc2cccc3c2CCCC3)c(OC)c1
- Percent Effect [1]: 1%
- Percent Effect [2]: -28.6%

Compound: COc1ccccc1CCNC(=O)CN1CCCC1c1noc(C)n1 (stereo not drawn)
- Percent Effect [1]: -3.12%
- Percent Effect [2]: 34.4%

Compound: Cc1ccc(CN2CC[C@H]3OCC[C@@H](c4nc(C)no4)[C@H]3C2)cc1
- Percent Effect [1]: -5.18%
- Percent Effect [2]: 8.54%

Compound: Cn1cc(C[C@H]2[C@H](N3CCOCC3)CCN2C(=O)c2ccco2)cn1
- Percent Effect [1]: -2.37%
- Percent Effect [2]: -0.123%

Compound: Cc1ccc(S(=O)(=O)NC2CNC(=O)C2)cc1C (stereo not drawn)
- Percent Effect [1]: -1.98%
- Percent Effect [2]: 9.86%

Compound: CCN(CC)Cc1ccc(C(=O)N2CCCCC2Cn2cccn2)o1 (stereo not drawn)
- Percent Effect [1]: 3.47%
- Percent Effect [2]: 1.31%

Compound: Cc1nc(C)c(CNC(=O)NC(c2nnc3n2CCC3)C(C)C)s1 (stereo not drawn)
- Percent Effect [1]: 0.0985%
- Percent Effect [2]: -7.7%

Compound: CCOCC(O)CN1CCN(C(=O)c2ccc(OC)cc2F)CC1 (stereo not drawn)
- Percent Effect [1]: -10.1%
- Percent Effect [2]: -5.15%

Compound: Cc1cnn(CC2CCCN2C(=O)c2cc(Cl)ccc2F)c1 (stereo not drawn)
- Percent Effect [1]: 1.32%
- Percent Effect [2]: -18.5%

Compound: CN1CCCn2c(nc(CNC(=O)c3ccsc3)cc2=O)C1
- Percent Effect [1]: 4.62%
- Percent Effect [2]: -9.45%

Compound: O=C(c1cc2cc(F)ccc2[nH]1)N1CCC(Nc2cccnn2)CC1
- Percent Effect [1]: -0.116%
- Percent Effect [2]: -83.2%

Compound: O=C(NCCOc1ncc(Cl)cc1Cl)c1ccncc1
- Percent Effect [1]: 5.64%
- Percent Effect [2]: -19.5%

Compound: O=c1c2sccc2nc2n1CCN(Cc1cccs1)CC2
- Percent Effect [1]: 6.74%
- Percent Effect [2]: 8.96%

Compound: CC(C)(C)c1n[nH]c(C2CN(C(=O)c3ccsc3)CCO2)n1 (stereo not drawn)
- Percent Effect [1]: -2.97%
- Percent Effect [2]: 7.5%

Compound: CCc1nc(CC(=O)N2CCCC2Cn2cccn2)cs1 (stereo not drawn)
- Percent Effect [1]: 0.426%
- Percent Effect [2]: 10.2%

Compound: Cc1nn(C)c(C)c1NC(=O)CCn1ncc2c(C)cccc21
- Percent Effect [1]: 10.1%
- Percent Effect [2]: -31.5%

Compound: Cc1ccc(CN2CC[C@H]3C[C@@H](c4nc(C5CC5)cs4)O[C@@H]3C2)o1
- Percent Effect [1]: 11.7%
- Percent Effect [2]: -16.4%

Compound: CC(C)(C)c1nnc(CN2CCn3c(nnc3C3CC3)C2)o1
- Percent Effect [1]: 8.8%
- Percent Effect [2]: -5.14%

Compound: Cc1nc[nH]c1CN1C[C@@H]2CC[C@H](C1)N(C(=O)CCc1cnn(C)c1)C2
- Percent Effect [1]: 0.752%
- Percent Effect [2]: 5.79%

Compound: COc1ccc(-c2noc(CN3CCOCC3C)n2)cc1OC (stereo not drawn)
- Percent Effect [1]: 4.1%
- Percent Effect [2]: 26.5%

Compound: Cc1nc(C)n(CC2CN(CCOc3ccccc3F)CCO2)n1 (stereo not drawn)
- Percent Effect [1]: -0.955%
- Percent Effect [2]: 9.47%

Compound: CS(=O)(=O)N1CC[C@]2(C[C@@H](OCC3CCC3)CO2)C1
- Percent Effect [1]: -2.3%
- Percent Effect [2]: 6.17%

Compound: CCOc1ccc(CC(CNC(=O)c2occc2C)C(N)=O)cc1 (stereo not drawn)
- Percent Effect [1]: 2.25%
- Percent Effect [2]: 23.6%

Compound: Cc1cnn(CC2CCCCN2Cc2nc(-c3ccoc3)no2)c1 (stereo not drawn)
- Percent Effect [1]: 2.91%
- Percent Effect [2]: 26.6%

Compound: Cc1cc(=O)[nH]c(CCNC(=O)C(c2ccc(F)cc2)N(C)C)n1 (stereo not drawn)
- Percent Effect [1]: -1.19%
- Percent Effect [2]: -71.7%

Compound: Cc1ccc(-c2nc(CN3CCc4nn(C)c(=O)cc4C3)no2)cc1
- Percent Effect [1]: 5.81%
- Percent Effect [2]: -0.113%

Compound: CO[C@H]1CO[C@@]2(CCCN(C(=O)C3=CCCCC3)C2)C1
- Percent Effect [1]: 8.41%
- Percent Effect [2]: -11.8%

Compound: O=C(Nc1nncs1)NC1CCOc2ccccc21 (stereo not drawn)
- Percent Effect [1]: 5.22%
- Percent Effect [2]: -45.8%

Compound: CC1=N[C@@]2(CC[C@@H]3CN(S(=O)(=O)N(C)C)C[C@@H]32)C(=O)N1CC(C)C
- Percent Effect [1]: 6.65%
- Percent Effect [2]: -4.62%

Compound: Cc1cc(CN2CCN(C(=O)NCc3nc(C)cs3)CC2)on1
- Percent Effect [1]: 2.33%
- Percent Effect [2]: 27.5%

Compound: CN(Cc1ccncc1)CC(c1cccs1)N1CCOCC1 (stereo not drawn)
- Percent Effect [1]: -5.01%
- Percent Effect [2]: -26%

Compound: COCc1ccccc1C(=O)NCCCN1CCCC1C(=O)N(C)C (stereo not drawn)
- Percent Effect [1]: 5.84%
- Percent Effect [2]: -26.7%

Compound: CC(O)CN1CCC(CNCc2ccc(S(C)(=O)=O)cc2)CC1 (stereo not drawn)
- Percent Effect [1]: 3.1%
- Percent Effect [2]: -4.03%

Compound: Clc1ccc2cccnc2c1CN1CCCC1Cn1cncn1 (stereo not drawn)
- Percent Effect [1]: -0.524%
- Percent Effect [2]: 0.609%

Compound: Cc1ccc(-c2nc(CNCC3CN(C)CCO3)cs2)o1 (stereo not drawn)
- Percent Effect [1]: 1.27%
- Percent Effect [2]: -23.7%

Compound: Cc1nc(CN2C(=O)COC3(CCN(Cc4nccs4)CC3)C2C)cs1 (stereo not drawn)
- Percent Effect [1]: -2.21%
- Percent Effect [2]: -29.4%

Compound: CC(C)C(=O)NCCCn1ncc2c(Cl)cccc21
- Percent Effect [1]: 16.5%
- Percent Effect [2]: -6.02%

Compound: CCn1c(CN(C)C)nnc1C1CCN(Cc2cccc(OC)c2)CC1
- Percent Effect [1]: 0.565%
- Percent Effect [2]: -66.9%

Compound: CN1CCC(NC(=O)NCCNc2ccccn2)CC1
- Percent Effect [1]: 0.524%
- Percent Effect [2]: -5.67%

Compound: Cc1noc(CN2CCC(c3ccnn3CCO)CC2)n1
- Percent Effect [1]: -2.2%
- Percent Effect [2]: 4.21%

Compound: O=C([C@@H]1COC[C@H]2CN(C3CCOCC3)C[C@H]21)N1CCCCO1
- Percent Effect [1]: 6.99%
- Percent Effect [2]: -23.5%

Compound: CN1CCN(C(=O)c2nc3c(o2)CN(C(=O)c2cccnc2)C3)CC1
- Percent Effect [1]: 2.23%
- Percent Effect [2]: -53.6%

Compound: Cc1noc(C)c1CN(C)C(=O)NC1CCN(c2ncccn2)CC1
- Percent Effect [1]: 0.9%
- Percent Effect [2]: 9.61%

Compound: CCCNC(=O)N1CCN(Cc2cc(C)no2)CC1
- Percent Effect [1]: -0.393%
- Percent Effect [2]: 17.7%

Compound: CN(Cc1nccn1CC(F)(F)F)C(=O)c1ccc(F)c(F)c1
- Percent Effect [1]: 2.69%
- Percent Effect [2]: 0.723%

Compound: Cc1nn(C)c(Cl)c1C1CCCN1CCc1ccccn1 (stereo not drawn)
- Percent Effect [1]: 1.79%
- Percent Effect [2]: -0.4%

Compound: CCc1noc(CN2CCN(C(=O)N(C)C)CC2)n1
- Percent Effect [1]: -1.26%
- Percent Effect [2]: 5.9%

Compound: CN(Cc1cccs1)C(=O)CS(=O)(=O)Cc1ccc(Cl)c(Cl)c1
- Percent Effect [1]: 3.86%
- Percent Effect [2]: 0.473%

Compound: Cc1nc(C)c(C(=O)NCCNc2ncccc2C#N)s1
- Percent Effect [1]: 0.324%
- Percent Effect [2]: -20.6%

Compound: Cc1nc(CN2CCCC2c2nc(C(C)C)no2)cs1 (stereo not drawn)
- Percent Effect [1]: -4.9%
- Percent Effect [2]: 12.9%

Compound: CC(Cn1cccn1)NCc1nc(-c2cccc(Cl)c2)no1 (stereo not drawn)
- Percent Effect [1]: -3.34%
- Percent Effect [2]: 22.5%

Compound: COc1cccn(CC(=O)N(C)Cc2ccoc2)c1=O
- Percent Effect [1]: -1.64%
- Percent Effect [2]: 5.29%

Compound: Cc1noc([C@@]23CCO[C@@H]2CCN(CC2CCOCC2)C3)n1
- Percent Effect [1]: 6.14%
- Percent Effect [2]: -16.8%

Compound: CN(C)c1cc(CNC(=O)c2cn(-c3ccc(F)cc3)nn2)ccn1
- Percent Effect [1]: 1.09%
- Percent Effect [2]: 6.86%

Compound: COc1ccccc1CNC(=O)N1CCCC(c2nncn2C)C1 (stereo not drawn)
- Percent Effect [1]: -4.33%
- Percent Effect [2]: 25.8%
